Source: PubChem BioAssay (National Center for Advancing Translational Sciences (NCATS))
An excerpt weighted towards active compounds, which were near 2.3% of everything screened.
TDP43 rescue: inhibitors of TDP-43 toxicity in yeast; Potency, µM (titrated, usually from 46.1 µM), for the others: at the top dose growth rescue (activation), usual class: activators; 410,000 compounds, 1.8% hits; TDP-43 expressing yeast growth rescue, BacTiter-Glo, 24 h; further: potency means the concentration at half of the fitted maximal effect; % of control where 0% means no effect; nearly all actives have a fitted effect of over 50% in size
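Readout is BacTiter-Glo luminescence of cell growth, so inhibitors register as activators. TDP-43-expressing yeast at OD600=0.02 in galactose medium, after raffinose pregrowth to mid-log, were incubated with compound for 24 hr at 30 deg C.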
FUS suppressor: suppressors of FUS proteinopathy in yeast; S. cerevisiae FUS-expressing, growth rescue, OD600, 24 h; AID 1347120; 390,000 compounds, 0.24% hits; Potency, µM (top dose mostly 76.6 µM), actives largely listed as activators;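 further: potency means the concentration at half of the fitted maximal effect; plate controls were DMSO vehicle for no effect and reference control for full effect; nearly all actives have a fitted effect of over 55% in size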
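Absorbance at 600 nm, taken 24hr after compound addition, measured rescue of FUS-yeast growth at 30C. Induction used 2% galactose with seeding at OD 0.005. Controls: CP55940 from 92uM final, DMSO only.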
Mm-Cpn inhibitor: M. maripaludis TRiC chaperonin inhibition. purified Mm-Cpn ATPase, ADP Transcreener TR-FRET. Potency, µM (highest dose often 76.9 µM), for the others: at the top dose activity, negative = inhibition, usual class: inhibitors. 330,000 compounds, 0.031% hits. AID 504842; further: potency means the concentration at half of the fitted maximal effect; on the % scale 0 is the no-effect control and ±100 the full control effect; nearly all actives have a fitted effect of over 80% in size
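Purified archaeal Mm-CPN (25nM final) preincubated 10 min at 37degC with compound, then 10uM ATP for 30 min at 37degC; ADP measured by HTRF Transcreener TR-FRET; buffer 30 mM TRIS pH 7.4, 100mM KCl, 5mM MgCl2, 1mM DTT.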
Abeta rescue: A-beta toxicity reversal in yeast | yeast expressing A-beta42, growth rescue, OD600, 48 h; response scale: 0% DMSO, 100% iron-clioquinol control | Potency, µM (series often up to 46.1 µM), hits mostly activators | 410,000 compounds, 0.063% hits; further: potency means the concentration at half of the fitted maximal effect; nearly all actives have a fitted effect of over 55% in size
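Growth rescue measured by 600 nm absorbance after 48 h yeast culture at 30 C with compound. Values normalized between DMSO and an equimolar ferric chloride plus clioquinol control.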
CCT modulator: modulators of cytosolic chaperonin (CCT/TRiC) activity. purified chaperonin ATPase assay, HTRF ADP detection, 30 min. activity change, % (test concentration not listed), hits read low. 360,000 compounds, 0.3% hits. AID 651819; in the data active means activity change below about -30%; further: on the % scale 0 is the no-effect control and ±100 the full control effect
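Enzyme 40 or 20 nM (batch-dependent) in Tris pH 7.4/KCl/MgCl2/DTT; cpd 76 uM single point; ATP 10 uM; 30 min 37 °C; Transcreener ADP HTRF detection, 30 min RT; ratio 665/615.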
aSyn rescue: alpha-synuclein toxicity inhibition in yeast; Yeast expressing alpha-synuclein, growth rescue, BacTiter-Glo, 24 h; Potency, µM (top dose mostly 46.1 µM), inactives show at the highest dose growth rescue (activation), most hits filed as activators; 370,000 compounds, 0.14% hits; AID 652106; further: potency means the concentration at half of the fitted maximal effect; % of control where 0% means no effect; nearly all actives have a fitted effect of over 65% in size
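Screening used galactose-induced yeast with toxic alpha-synuclein levels, exposed to compound for 24 hr at 30 deg C. Cell growth, read with BacTiter-Glo luminescence, gave the measured signal.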
* = called active by the depositor; [ ] = another dose, or the depositor's remark. Unless noted, the call rests on the fitted dose curve; in most records, active means well fitted curve in the direction sought with a large enough effect; inconclusive means small, poorly fitted or top-dose-only effect, or another doubt; inactive means no such curve, though single readings can be large; an effect the other way counts as inactive or inconclusive.

Cc1ccc(CCNS(=O)(=O)c2cnc[nH]2)cc1 was read as TDP43 rescue -5.5%, FUS suppressor inactive, Mm-Cpn inhibitor 0.9%, Abeta rescue inactive, CCT modulator -38.7* and aSyn rescue -2.5%.
`O=C(O)c1ccccc1C(=O)N1N=C2/C(=C/c3cccc([N+](=O)[O-])c3)CCCC2C1c1cccc([N+](=O)[O-])c1` (stereo not given) gave TDP43 rescue -12.7%, FUS suppressor 25.1µM*, Mm-Cpn inhibitor 0.8%, Abeta rescue inactive, CCT modulator -0.6 and aSyn rescue 1.0%.
For O=C(N/N=C/c1ccc2c(c1)OCO2)C1COc2ccccc2O1 (stereo not given) the results were TDP43 rescue -1.0%, FUS suppressor inactive, Mm-Cpn inhibitor 1.2%, Abeta rescue inactive, CCT modulator -0.5 and aSyn rescue -1.7%.
Screening Cc1ccc(C2=CC(=O)C[C@H](c3ccc(F)cc3)C2)cc1 returned TDP43 rescue 15.8µM*, FUS suppressor inactive, Mm-Cpn inhibitor 1.0%, Abeta rescue inactive, CCT modulator -0.6 and aSyn rescue 14.4%.
`O=c1[nH][nH]c2c1[C@@H](c1ccc(F)cc1)O[C@H](C1CCCCC1)C2` gave TDP43 rescue 14.1%, FUS suppressor inactive, Abeta rescue inactive, CCT modulator -0.3 and aSyn rescue -2.3%.
O=C(COc1cccc(Cl)c1)N1CCC(c2nc3ccccc3o2)CC1 was read as TDP43 rescue 28.2µM*, FUS suppressor inactive and Abeta rescue inactive.
CCOC(=O)C(=CNc1cccc(C)c1C)C(=O)OCC was read as TDP43 rescue -4.3%, FUS suppressor inactive, Mm-Cpn inhibitor -2.6%, Abeta rescue inactive, CCT modulator -122.3* and aSyn rescue -7.7%.
O=S(=O)(c1c(Cl)sc(Cl)c1Br)N1CCCC1 was read as TDP43 rescue 11.2µM*, FUS suppressor inactive, Mm-Cpn inhibitor -2.4%, Abeta rescue inactive, CCT modulator -0.1 and aSyn rescue 10.4%.
Screening Cc1ccc(NC(=O)C2COc3ccccc3O2)c(C)c1 (stereo not given) returned TDP43 rescue 11.2µM*, FUS suppressor inactive, Mm-Cpn inhibitor 2.0%, Abeta rescue inactive, CCT modulator -0.7 and aSyn rescue 2.4%.
Screening CC(C)CC(=O)Nc1sc2c(c1C(=O)O)CCCCC2 returned TDP43 rescue 11.2µM*, FUS suppressor inactive, Mm-Cpn inhibitor 2.7%, Abeta rescue inactive, CCT modulator -2.6 and aSyn rescue -8.1%.
Screening N/C(=N\OC(=O)CSc1ccccc1)c1cccc([N+](=O)[O-])c1 returned TDP43 rescue 20µM*, FUS suppressor inactive, Mm-Cpn inhibitor -1.4%, Abeta rescue inactive, CCT modulator -0.5 and aSyn rescue -0.8%.
For Cc1ccc(S(=O)(=O)N2CN(Cc3ccco3)c3nc4ccccc4nc32)cc1 the results were TDP43 rescue -22.4%, FUS suppressor inactive, Mm-Cpn inhibitor -3.0%, Abeta rescue inactive, CCT modulator -2.1 and aSyn rescue 8.7%.
COc1cc(/C=C2/C=Cc3ccccc32)ccc1N(C)C was read as aSyn rescue 2.2%.
Screening N#Cc1cc(-c2ccccc2)nnc1Sc1ccc(Cl)cc1 returned TDP43 rescue inconclusive, FUS suppressor inactive, Mm-Cpn inhibitor -1.2%, Abeta rescue inactive, CCT modulator -0.9 and aSyn rescue 1.0%.
Screening CC1(C(=O)NCc2ccc(Cl)cc2)CCN1C(=O)Cc1ccc(Cl)cc1Cl (stereo not given) returned TDP43 rescue 31.6µM*, FUS suppressor inactive, Abeta rescue inactive, CCT modulator -1.7 and aSyn rescue inconclusive.
For Cc1ccc2[nH]cc(C(c3ccccc3)c3ccc(Cl)s3)c2c1 (stereo not given) the results were TDP43 rescue inconclusive, FUS suppressor inactive and Abeta rescue inactive.
